Screens (PubChem BioAssay)
Most compounds without a hit are left out; they make up all but 16% or so of the library.
TDP1 cell CPT – qHTS for Inhibitors of human tyrosyl-DNA phosphodiesterase 1 (TDP1): qHTS in cells in presence of CPT; 420,000 tested, 12% active; chicken DT40 Tdp1-/-;hTDP1 cells + 20 nM CPT, ATP luminescence, 48 h; AID 686979, 2013; Potency, µM (doses to about 46.2 µM), for inactives: at the highest dose activity change, negative = growth inhibition, most hits filed as inhibitors; note: potency is the fitted concentration of half-maximal effect; % is set by controls: 0 for no effect and ±100 for the full control effect; nearly all actives have a fitted effect of over 55% in size
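Chicken DT40 Tdp1-/- cells complemented with human TDP1, 400 cells/well, exposed to compounds plus 20 nM camptothecin for at least 48 h at 37 C; viability read as ATP content by CellTiter-Glo luminescence.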
TDP1 block – qHTS Assay for Inhibitors of Tyrosyl-DNA Phosphodiesterase (TDP1); Tyrosyl-DNA phosphodiesterase 1 (Homo sapiens), Q9NUW8; recombinant TDP1, AlphaScreen DNA substrate cleavage; Potency, µM (series often up to 130 µM), without a hit: top-dose activity change, negative = inhibition, most hits filed as inhibitors; 350,000 tested, 0.28% active; AID 485290, 2010; note: potency is the fitted concentration of half-maximal effect; % is set by controls: 0 for no effect and ±100 for the full control effect; nearly all actives have a fitted effect of over 40% in size
Target sequence (Q9NUW8 whole entry, looked up): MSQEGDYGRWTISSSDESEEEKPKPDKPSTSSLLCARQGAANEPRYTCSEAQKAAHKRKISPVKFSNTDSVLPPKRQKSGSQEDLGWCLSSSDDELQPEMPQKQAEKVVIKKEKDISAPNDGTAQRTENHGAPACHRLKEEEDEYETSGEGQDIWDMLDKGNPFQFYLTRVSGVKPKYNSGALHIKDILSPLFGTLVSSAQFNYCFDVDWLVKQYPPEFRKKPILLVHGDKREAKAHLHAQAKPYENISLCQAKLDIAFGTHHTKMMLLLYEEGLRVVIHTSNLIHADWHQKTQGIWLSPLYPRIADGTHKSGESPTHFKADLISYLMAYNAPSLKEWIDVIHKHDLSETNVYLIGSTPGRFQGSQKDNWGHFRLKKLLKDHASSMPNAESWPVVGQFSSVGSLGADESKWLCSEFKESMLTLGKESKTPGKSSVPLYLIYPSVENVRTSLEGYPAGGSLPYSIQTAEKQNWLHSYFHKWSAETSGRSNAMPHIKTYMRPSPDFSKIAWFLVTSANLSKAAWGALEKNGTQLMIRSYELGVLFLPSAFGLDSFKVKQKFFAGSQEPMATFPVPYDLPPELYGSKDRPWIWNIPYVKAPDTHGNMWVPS
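Compounds were preincubated with Tdp1 (1 nM final) for 15 min at room temperature before substrate (15 nM final) started a 5 min reaction; beads (10 ug/ml final) were then added for 10 min before AlphaScreen detection.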
miR-21 reporter – qHTS Assay for Modulators of miRNAs and/orActivators of miR-21; HeLa miR-21 FLuc reporter, luciferase, 48 h; Potency, µM (highest dose often 38.3 µM), without a hit: top-dose activity change, positive = activation, hits mostly activators; 340,000 tested, under 10 active; AID 2288, 2010;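 note: % of control where 0% means no effect; miR-21 action dims this reporter so a rising signal means less miR-21 action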
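HeLa cells endogenously expressing miR-21, stably carrying CMV-driven firefly luciferase with a downstream miR-21 binding site, 2000 cells/well. Titrations up to approximately 40 uM, 48 hours; luciferase luminescence read.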
uPA surface inh – qHTS for Inhibitors of Cell Surface uPA Generation; cell surface uPA generation assay, qHTS; Potency, µM (highest dose often 38.3 µM), inactives show top-dose activity change, negative = inhibition, most hits filed as inhibitors; 330,000 tested, 0.31% active; active = well fitted inhibition curve with a large enough effect; inconclusive = small, poorly fitted or top-dose-only effect; inactive = no such curve, though single readings can be large or run the other way; tested in mouse RAW 264.7 cells; note: potency is the fitted concentration of half-maximal effect; % is set by controls: 0 for no effect and ±100 for the full control effect; nearly all actives have a fitted effect of over 55% in size
TDP1 cell noCPT – qHTS for Inhibitors of human tyrosyl-DNA phosphodiesterase 1 (TDP1): qHTS in cells in absence of CPT | DT40 Tdp1-/- hTDP1 cells, no CPT, ATP luminescence, 48 h | Potency, µM (titrated, usually from 46.2 µM), for inactives: at the top dose activity change, negative = growth inhibition, actives largely listed as inhibitors | 420,000 tested, 15% active; note: potency is the fitted concentration of half-maximal effect; % is set by controls: 0 for no effect and ±100 for the full control effect; nearly all actives have a fitted effect of over 55% in size
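Camptothecin absent (DMSO only). Human TDP1-complemented DT40 knockout cells, 400 cells/well, 37 °C for minimum 48 hr; ATP measured via CellTiter-Glo, 30 min dark incubation, luminescence.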
The depositor's hits bear a star; [ ] = remark or other dose. Unless noted, calls come from the whole dose curve; as a rule, active = well fitted curve in the direction sought with a large enough effect; inconclusive = small, poorly fitted or top-dose-only effect, or another doubt; inactive = no such curve, though single readings can be large; an effect the other way counts as inactive or inconclusive.

`COc1cc(-c2cccs2)cc(=O)c2c(C)oc(C)c12` gave TDP1 cell CPT 13µM*, TDP1 block 7.1%, miR-21 reporter -5.2%, uPA surface inh 1.7% and TDP1 cell noCPT 23.1µM*.
Screening CCOC(=O)C1CCN(CC(=O)Nc2cc(S(=O)(=O)N3CCCCC3)ccc2Cl)CC1 returned TDP1 cell CPT 20.6µM*, TDP1 block 1.8%, uPA surface inh -18.9% and TDP1 cell noCPT 20.6µM*.
COc1cccc(CNC(=O)C2Cc3cc(S(=O)(=O)N4CCCC4)ccc3N2C(C)=O)c1OC (stereo not drawn) was read as TDP1 cell CPT -15.5%, TDP1 block 0.6%, miR-21 reporter -5.9%, uPA surface inh -3.4% and TDP1 cell noCPT -2.4%.
Screening COc1cc(OC)c2c(-c3ccccc3)cc(=O)oc2c1C(CC(=O)N1CCCC1)c1ccc2c(c1)OCO2 (stereo not drawn) returned TDP1 cell CPT inconclusive, miR-21 reporter 8.1%, uPA surface inh 0.1% and TDP1 cell noCPT 20.6µM*.
`COC(=O)C1=C(C)NC(C)=C(C(=O)OC(C)(C)CN(C)CCC(c2ccccc2)c2ccccc2)C1c1cccc([N+](=O)[O-])c1` (stereo not drawn) gave TDP1 cell CPT 8.41µM* and TDP1 cell noCPT 8.41µM*.
CC(=O)Nc1c2c3c(cccc3n(C)c1=O)C(=O)c1ccccc1-2 was read as TDP1 cell CPT -12.0%, TDP1 block 1.0%, miR-21 reporter 2.1%, uPA surface inh -1.6% and TDP1 cell noCPT -28.6%.
`Cc1ccc(NC(=O)COc2coc(CN3CCN(c4ccccc4)CC3)cc2=O)cc1` gave TDP1 cell CPT -29.4%, TDP1 block -3.1%, uPA surface inh 2.9% and TDP1 cell noCPT 20.6µM*.
`Cc1cc(C)nc(-n2nc(C)c3c2NC(=O)CC3c2ccccc2OC(C)C)n1` (stereo not drawn) gave TDP1 cell CPT 16.4µM*, TDP1 block 7.8%, miR-21 reporter -0.8% and TDP1 cell noCPT 18.4µM*.
`CC1(C(=O)NCc2ccc(C(F)(F)F)cc2)CCN1Cc1cc2ccccc2o1` (stereo not drawn) gave TDP1 cell CPT 20.6µM* and TDP1 cell noCPT 18.4µM*.
`O=C(Nc1ccccc1)c1ccccc1N=Cc1cccc(O)c1` gave TDP1 cell CPT -26.5%, TDP1 block -2.7%, miR-21 reporter -2.0%, uPA surface inh -3.7% and TDP1 cell noCPT inconclusive.
`CCCOc1ccc(NC(=O)CC2C(=O)N(c3ccccc3)C(=O)N2Cc2ccc(F)cc2)cc1` (stereo not drawn) gave TDP1 cell CPT 16.4µM*, TDP1 block 8.5%, miR-21 reporter inconclusive and TDP1 cell noCPT 20.6µM*.
N#Cc1nc(Nc2ccccc2)nc(NC2CCCCC2)n1 was read as TDP1 block 6.8%.
`CCC1=NN2C(=N)/C(=C\c3cccn3-c3ccc(C)cc3C)C(=O)N=C2S1` gave TDP1 cell CPT -6.6%, TDP1 block 3.6%, miR-21 reporter 6.8%, uPA surface inh 5.5% and TDP1 cell noCPT -18.6%.
`COc1cccc(NC(=O)c2ccc3nc(C)sc3c2)c1` gave TDP1 cell CPT 18.4µM*, TDP1 block 1.0%, miR-21 reporter -58.9%, uPA surface inh inconclusive and TDP1 cell noCPT inconclusive.
`CC(C(=O)NC1(C#N)CCCCC1)N(C)CC(=O)Nc1ccc(Cl)c(Cl)c1` (stereo not drawn) gave TDP1 cell CPT inconclusive, TDP1 block 3.9%, uPA surface inh -16.9% and TDP1 cell noCPT 18.4µM*.
Screening CSc1nc(N(CCO)CCO)c2sc3nc(-c4ccco4)c4c(c3c2n1)CCC4 returned TDP1 cell CPT 16.4µM*, TDP1 block 1.1%, miR-21 reporter -10.1%, uPA surface inh -2.7% and TDP1 cell noCPT 11.6µM*.
CCN(c1ccccc1)S(=O)(=O)c1ccc(NCC2COc3ccccc3O2)nc1 (stereo not drawn) was read as TDP1 cell CPT 25.9µM*, TDP1 block -11.3%, miR-21 reporter -14.5%, uPA surface inh -8.3% and TDP1 cell noCPT inconclusive.
Screening Cc1ccccc1-c1nc(CN2CCCC(C(=O)NCCCN3CCOCC3)C2)c(C)o1 (stereo not drawn) returned TDP1 cell CPT 3.5%, TDP1 block 1.0%, miR-21 reporter -8.7%, uPA surface inh 2.3% and TDP1 cell noCPT inconclusive.
CCC1CCCCN1C(=O)c1ccc([N+](=O)[O-])o1 (stereo not drawn) was read as TDP1 cell CPT inconclusive, miR-21 reporter 10.3%, uPA surface inh -5.1% and TDP1 cell noCPT -20.0%.
For CC(=O)O[C@@H]1[C@H]2[C@@H](C[C@@H](C)[C@@H]3CCC(=O)[C@@]13C)OC(=O)[C@@H]2C the results were TDP1 cell CPT 14.3%, TDP1 block 0.0%, miR-21 reporter 0.8%, uPA surface inh 7.9% and TDP1 cell noCPT 4.4%.
For Cc1ccc2nc(Nc3ccc(C)c(C)c3)c3nncn3c2c1 the results were TDP1 cell CPT inconclusive, miR-21 reporter -18.6%, uPA surface inh 2.6% and TDP1 cell noCPT 20.6µM*.
For COc1ccc(C(C)=O)cc1Cn1cnc2c(cnn2C)c1=O the results were TDP1 cell CPT inconclusive, TDP1 block 0.0%, miR-21 reporter -7.4%, uPA surface inh 1.7% and TDP1 cell noCPT inconclusive.
For CCOc1ccc2nc(SCC(=O)N(CC(C)C)c3c(N)n(CC(C)C)c(=O)[nH]c3=O)[nH]c2c1 the results were TDP1 cell CPT -12.7%, uPA surface inh 8.7% and TDP1 cell noCPT -15.4%.
CC1(C)CC(=Cc2ccccc2[N+](=O)[O-])C(=O)c2ccccc21 was read as TDP1 cell CPT -29.7% and TDP1 cell noCPT 16.4µM*.
Screening O=C1Cc2ccccc2Sc2ccccc21 returned TDP1 cell CPT -19.5%, TDP1 block -5.1%, miR-21 reporter -10.6%, uPA surface inh -2.1% and TDP1 cell noCPT inconclusive.
For Cc1ccc(C(=O)O)cc1NC(=O)CCc1c(C)noc1C the results were TDP1 cell CPT 2.8% and TDP1 cell noCPT 5.0%.
Screening C=CCC1[C@H](C)[C@H]2[C@@H]3CC[C@@H](C3)[C@H]2CN1S(=O)(=O)c1ccc(C)cc1 (stereo partly drawn) returned TDP1 cell CPT 18.4µM*, TDP1 block -7.5%[56.1 µM], uPA surface inh -13.1% and TDP1 cell noCPT inconclusive.
For N#CC1=C(N)N2C(=C(C#N)C1c1cccc(Br)c1)Nc1ccccc12 (stereo not drawn) the results were TDP1 cell CPT 3.66µM*, TDP1 block 0.6%, miR-21 reporter -6.7%, uPA surface inh 0.7% and TDP1 cell noCPT 3.26µM*.
